# Bioassay records as filed in PubChem BioAssay.
# Hits are enriched below; roughly 4.7% of the tested compounds scored in any of these assays.
# D1 agonist – Allosteric Agonists of the Human D1 Dopamine Receptor: qHTS | D(1A) dopamine receptor (Homo sapiens), P21728 | HEK293 T-REx D1 cells, calcium flux, agonist mode | activation, % at 2 µM | 360,000 compounds, 1% hits; further: 0% is about no effect
# Target sequence (P21728 whole entry, looked up): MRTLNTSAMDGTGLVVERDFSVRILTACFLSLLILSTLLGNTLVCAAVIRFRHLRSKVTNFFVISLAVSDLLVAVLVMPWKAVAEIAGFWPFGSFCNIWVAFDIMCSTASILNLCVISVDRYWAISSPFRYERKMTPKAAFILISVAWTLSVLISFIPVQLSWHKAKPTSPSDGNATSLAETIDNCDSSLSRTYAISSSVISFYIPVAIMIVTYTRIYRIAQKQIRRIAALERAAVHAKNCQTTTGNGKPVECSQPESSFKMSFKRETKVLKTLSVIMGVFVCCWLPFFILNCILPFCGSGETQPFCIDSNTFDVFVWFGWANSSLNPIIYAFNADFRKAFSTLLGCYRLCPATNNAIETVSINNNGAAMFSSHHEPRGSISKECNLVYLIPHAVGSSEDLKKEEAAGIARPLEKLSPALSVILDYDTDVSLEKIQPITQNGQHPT
#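 Agonism was scored from calcium flux recorded over 180 s (1 read/s) after pintool compound addition, following a 10-cycle baseline. Cells were inducible force-coupled HEK293 TREx D1, plated overnight at 30 C and loaded with no-wash calcium dye.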
# D1 potentiator – Potentiators of Human D1 Dopamine Receptor: qHTS; potentiation, % at 10 µM; HEK293 TREx D1 cells, calcium flux, dopamine EC20 potentiation; AID 504651, 2011; 360,000 compounds, 0.036% hits; D(1A) dopamine receptor (Homo sapiens), P21728; in the data active means potentiation above about 30%; further: 0% is about no effect
# D1 antag – Antagonist of Human D 1 Dopamine Receptor: qHTS. D(1A) dopamine receptor (Homo sapiens), P21728. HEK293 TREx D1 cells, calcium flux, dopamine EC80; stronger effect = lower value. activity change, negative = inhibition, % at 10 µM. 360,000 compounds, 3.2% hits. AID 504652, 2011; in the data active means activity change below about -30%; further: on the % scale 0 is the no-effect control and ±100 the full control effect
#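 Compound effects on dopamine-evoked calcium signalling were measured in tetracycline-induced HEK293 Trex D1 cells. Dopamine at EC80 followed a 180 s compound pre-read, and fluorescence was tracked kinetically for 180 s more.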
# TRHR PAM – qHTS for Small Molecule Agonists and Allosteric Enhancers of Human TRH Receptor: Primary Screen for Enhancers; TRHR cells, fluo-8 calcium fluorescence, EC20 TRH enhancement; 360,000 compounds, 0.66% hits; enhancement, % at 2 µM; in the data active means enhancement above about 30%; further: 0% is about no effect
#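 Enhancer read-out: after compound pinning and an initial kinetic agonist-mode read, an EC20 of TRH (10 nM final) was injected and fluo-8 calcium signal (Ex 480/Em 530) followed at 1 s/cycle for 100 cycles in TRHR-expressing cells.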
# TRHR agonist – qHTS for Small Molecule Agonists and Allosteric Enhancers of Human TRH Receptor: Primary Screen for Agonists; Thyrotropin-releasing hormone receptor (Homo sapiens), P34981; TRHR cells, calcium flux fluo-8, FDSS agonist mode; activation, % at 2 µM; 360,000 compounds, 0.18% hits; AID 493084, 2011; further: 0% is about no effect
#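 Steps: seed TRHR cells overnight; add fluo-8 no-wash Ca dye, RT 30 min–1.5 h; record 10 s baseline; pin-transfer compounds; monitor fluorescence 1 cycle/s for the agonist window. Calcium increases flag candidate agonists.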
# Numbers without * were called inactive; . = not tested or not shown; ! = not confirmed by another sample. Unless noted, no stated cut-off is given here; in the data, active means activation above about 30%; inactive means the rest.
SMILES,D1 agonist,D1 potentiator,D1 antag,TRHR PAM,TRHR agonist
Cc1cc(C)c(Cn2c3ccccc3c3cnn(CC(=O)N4CCCCCC4)c(=O)c32)c(C)c1,1,1,-8,0,-1
CCCCN(CC)C(=O)C1CCC(CNS(=O)(=O)c2cccc3nsnc23)CC1 (configuration not stated),7,-4,-31*!,-6,-1
Cn1c(SCc2ccc(F)cc2)nc2ccc(C(=O)NCc3ccc(Cl)cc3)cc21,11,-5,-6,1,0
COc1cc2cc(CNc3ccccc3)c(=O)n(CC(=O)Nc3ccccc3)c2cc1OC,37*,2,7,-3,5
COc1ccc(NC(=O)CSc2nc(N)c(NC(=O)c3ccccc3F)c(=O)[nH]2)cc1,1,-1,8,25,0
COCCn1c(SCC(=O)c2ccc(F)cc2)nc2cc(C(=O)NC3CCCC3)ccc2c1=O,1,2,-1,7,0
CC1CCc2nc3ncn(Cc4cccc(F)c4)c(=O)c3cc2C1 (configuration not stated),3,1,-13,-2,0
Cc1ccc2c(c1)N(C(=O)N1CCC(C(=O)NCCC3=CCCCC3)CC1)CC(C)O2 (configuration not stated),-1,-1,3,-4,0
CCc1ccc(C(=O)c2cn(CC(=O)Nc3cc(F)ccc3F)c3nc(C)ccc3c2=O)cc1,1,-1,49,2,-1
CCc1ccccc1NC(=O)Cn1nc(C)c2nn(-c3ccc(Cl)cc3)c(C)c2c1=O,3,1,11,3,-1
N#Cc1c(Cl)nc(SCc2ccccc2)nc1-c1ccccc1,2,-6,-32*,3,0
CCOC(=O)N1CCc2c(sc3c2c(=O)n(-c2ccc(F)cc2)c(=O)n3CC(=O)c2ccccc2)C1,-2,0,24,2,0
CCc1ccc(C(=O)COC(=O)C(Cc2ccccc2)NC(=O)C2CCC(C)CC2)cc1 (configuration not stated),6,-6,-31*,4,2
CCN1CCN(CCOc2ccccc2OCc2ccccc2)CC1,4,-1,-32*,6,0
COc1ccc(OCCCN2CCc3ccccc3C2)cc1,2,-10,-8,0,0
Cc1cc(OCC(=O)Nc2ccc(S(=O)(=O)N3CCN(C)CC3)cc2)ccc1Cl,1,0,34,-1,0
Cc1ccc(/C=N/N2CCN(c3ccc(Cl)cc3)CC2)o1,1,-1,-48*,8,0
COc1ccc(C2CC(=O)c3c([nH]c(C(=O)OC4CCCCCC4)c3C)C2)cc1OC (configuration not stated),6,-4,0,-1,1
O=C(NC(=S)Nc1ccc(N2CCOCC2)c(Cl)c1)c1sc2ccccc2c1Cl,2,8,-31*,4,0
Cc1csc(CNc2ncnc3ccc(-c4ccco4)cc23)c1,-1,-9,-39*,-8,0
O=S(=O)(NCc1cccs1)c1ccc(Br)cc1,4,-3,-33*,4,0
Oc1ccc(C23CCCC2C2(CCCC2)c2ccc(O)cc2O3)c(O)c1 (configuration not stated),152*,.,-8,5,0
CCOc1ccc2nc(N3CCC(C(=O)NCCCN4CCOCC4)CC3)sc2c1,1,1,4,-2,0
CCC1CN(CC(=O)NCc2cccc(Br)c2)c2ccccc2S1 (configuration not stated),1,-4,-35*,-7,1
CCC1CCCCN1CCNC(=O)C1CCN(S(=O)(=O)c2cccc3nsnc23)CC1 (configuration not stated),2,35*,-2,-1,0
Cc1ccc(CNc2nc(-c3ccco3)nn2C(=O)c2ccccc2[N+](=O)[O-])cc1,7,-2,-62*,37*,-2
FC(F)(F)COc1cc(-c2nnc(SCc3ccccc3)n2Cc2ccco2)cc(OCC(F)(F)F)n1,32*,-4,-1,-5,3
